From PubChem BioAssay (Tox21) come the findings set out here.

Assay [1] can be described thus: qHTS assay to identify small molecule antagonists of the glucocorticoid receptor (GR) signaling pathway - cell viability counter screen (AID 720693). Further: nearly all actives have a fitted effect of over 55% in size. A general note: Quantitative high-throughput screening tests each substance at several concentrations.
A short description of assay [2]: qHTS assay for identifying genotoxic compounds that show differential cytotoxicity against isogenic chicken DT40 cell lines with known DNA damage response pathways - wild type cell line (AID 743012). Further: nearly all actives have a fitted effect of over 60% in size. Further: potency means the concentration at half of the fitted maximal effect. A digest of the protocol:
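Quantitative HTS on parental DT40 cells: 40 h compound treatment at 37 C/5% CO2, with viability then determined by CellTiter-Glo luminescence. Values serve as the DNA repair-proficient reference for differential cytotoxicity.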

The nature of assay [3]: qHTS assay for identifying genotoxic compounds that show differential cytotoxicity against isogenic chicken DT40 cell lines with known DNA damage response pathways - Rev3 mutant cell line (AID 743014). Further: nearly all actives have a fitted effect of over 55% in size. Further: potency means the concentration at half of the fitted maximal effect.
The nature of assay [4]: qHTS assay for identifying genotoxic compounds that show differential cytotoxicity against isogenic chicken DT40 cell lines with known DNA damage response pathways - Rad54/Ku70 mutant cell line (AID 743015). Further: nearly all actives have a fitted effect of over 60% in size. Further: potency means the concentration at half of the fitted maximal effect.
Assay [5] in a line: qHTS assay to identify small molecule antagonists of the androgen receptor (AR) signaling pathway - cell viability counter screen (AID 743033; further: nearly all actives have a fitted effect of over 45% in size; further: potency means the concentration at half of the fitted maximal effect).
Assay [6] in a line: qHTS assay to identify small molecule antagonists of the androgen receptor (AR) signaling pathway using the MDA cell line - cell viability counter screen (AID 743041; further: nearly all actives have a fitted effect of over 45% in size; further: potency means the concentration at half of the fitted maximal effect). In outline: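 Cells were plated at 3,000 per well and left 5 h. Compounds in DMSO were then pinned in, followed by R1881. After 16 h at 37C, CellTiter-Fluor fluorescence gave viability.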
Assay [7] is described as follows: qHTS assay to identify small molecule antagonists of the thyroid receptor (TR) signaling pathway - cell viability counter screen (AID 743064). Further: nearly all actives have a fitted effect of over 50% in size. Further: potency means the concentration at half of the fitted maximal effect. In outline:
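Viability of T3-stimulated (1 nM final) GH3.TRE-Luc cells is measured by CellTiter-Fluor fluorescence after 23.5 h compound exposure at 37 °C plus 30 min reagent incubation.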

Assay [8] is described as follows: qHTS assay to identify small molecule antagonists of the thyroid receptor (TR) signaling pathway (AID 743065). Further: nearly all actives have a fitted effect of over 55% in size. Further: potency means the concentration at half of the fitted maximal effect. In outline: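 Antagonism measured as loss of luciferase signal in GH3 cells stably carrying a TRE-luciferase reporter, co-treated with compound and T3 (1 nM final) for 23.5 h at 37 C. Viability was read in the same well by CellTiter-Fluor.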
Assay [9] has as its system thyroid hormone receptor (rat, GH3 cells). In words: qHTS assay to identify small molecule agonists of the thyroid receptor (TR) signaling pathway (AID 743066; calls by dose curve).
In assay [10] the target is Estrogen receptor (Homo sapiens) (UniProt P03372). In words: qHTS assay to identify small molecule antagonists of the estrogen receptor alpha (ER-alpha) signaling pathway (AID 743069; active means well fitted curve in the direction sought with a large enough effect in the signal ratio in the repeat runs, not every such curve was filed as active; the % refers to the signal ratio). In outline: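 ER-alpha-UAS-bla GripTite HEK293 line; 2% charcoal-stripped FBS overnight; plated, 4 hr 37C/5% CO2; cpd in DMSO + 17beta-estradiol, 18 hr 37C; LiveBLAzer B/G FRET substrate 2 hr RT; fluorescence intensity.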

Assay [11] in a line: qHTS assay to identify small molecule antagonists of the estrogen receptor alpha (ER-alpha) signaling pathway - cell viability counter screen (AID 743074; calls by dose curve;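 further: HEK293 cells carrying ER-alpha-UAS-bla reporter stimulated with 17beta-estradiol; nearly all actives have a fitted effect of over 45% in size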).
In assay [12] the target is Estrogen receptor (Homo sapiens) (UniProt P03372). In words: qHTS assay to identify small molecule agonists of the estrogen receptor alpha (ER-alpha) signaling pathway (AID 743075; calls by dose curve;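 further: HEK293 GripTite cells with ER-alpha and UAS-driven beta-lactamase reporter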).
Assay [13] has the same target. Put plainly: qHTS assay to identify small molecule agonists of the estrogen receptor alpha (ER-alpha) signaling pathway using the BG1 cell line (AID 743079). Further: nearly all actives have a fitted effect of over 20% in size. As to conditions: BG1Luc4E2 cells, ERE-luciferase agonist, 22 h; activation: at 70.3 µM (top of the series).
Assay [14] can be described thus: qHTS assay to identify small molecule antagonists of the estrogen receptor alpha (ER-alpha) signaling pathway using the BG1 cell line (AID 743080; calls by dose curve;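 further: BG1 cells stimulated with 17beta-estradiol alongside compound; nearly all actives have a fitted effect of over 25% in size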). A digest of the protocol:
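BG1-Luc-4E2 cells (endogenous full-length ER-alpha, 4xERE luciferase) hormone-starved 5 days in charcoal-stripped FBS, plated 4,000/well for 24 h, then compound plus 17beta-estradiol for 21.5 h at 37 C; ONE-Glo luminescence read.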

Assay [15] in a line: qHTS assay to identify small molecule antagonists of the estrogen receptor alpha (ER-alpha) signaling pathway using the BG1 cell line - cell viability counter screen (AID 743081).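 Further: compound given together with 17beta-estradiol as the ER stimulus; nearly all actives have a fitted effect of over 45% in size.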
In assay [16] the target is Aromatase (Homo sapiens) (UniProt P11511). In words: qHTS assay to identify aromatase inhibitors (AID 743083). Further: nearly all actives have a fitted effect of over 55% in size.
The target in assay [17] is Androgen receptor (Homo sapiens) (UniProt P10275). In words: qHTS assay to identify small molecule antagonists of the androgen receptor (AR) signaling pathway (AID 743035; active means well fitted inhibition curve with a large enough effect in the signal ratio in the repeat runs, not every such curve was filed as active; the % refers to the signal ratio). A digest of the protocol: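 Cell line: GeneBLAzer AR-UAS-bla GripTite (HEK293). Stimulus: R1881 added after compound. Exposure: 16 h, 37C, 5% CO2. Readout: LiveBLAzer B/G FRET fluorescence after 2 h at room temperature.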

Assay [18] shares this target. In words: qHTS assay to identify small molecule agonists of the androgen receptor (AR) signaling pathway using the MDA cell line (AID 743040; further: nearly all actives have a fitted effect of over 20% in size). In outline: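 Cells plated, 5 h at 37C/0% CO2; compound or DMSO pinned; 16 h at 37C; ONE-Glo added; luminescence measured after 30 min at room temperature. Reporter line: MDA-kb2 with MMTV-luciferase responsive to AR and GR.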

Assay [19] shares this target. In words: qHTS assay to identify small molecule antagonists of the androgen receptor (AR) signaling pathway using the MDA cell line (AID 743042; further: nearly all actives have a fitted effect of over 55% in size). A digest of the protocol:
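Antagonist mode: compounds plus R1881 agonist added to MDA-kb2 AR-luc cells, incubated 16 h at 37C. Luciferase reporter luminescence quantified, with multiplexed CellTiter-Fluor readout for cell viability.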

Assay [20] has the same target. In words: qHTS assay to identify small molecule agonists of the androgen receptor (AR) signaling pathway (AID 743036; active means well fitted activation curve with a large enough effect in the signal ratio in the repeat runs, with a control signal flat, not every such curve was filed as active; the % refers to the signal ratio). A digest of the protocol: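 Screening used 2,000 AR-bla HEK293 cells per well, treated 16 h at 37C with test compounds in DMSO alongside positive and DMSO-only controls; beta-lactamase activity was then read by LiveBLAzer B/G FRET fluorescence after 2 h at room temperature.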

Records with an inconclusive call do not appear. The source made the active and inactive calls. Unless noted, the call rests on the fitted dose curve; in most records, active means well fitted curve in the direction sought with a large enough effect in the repeat runs; inconclusive means weak or mixed curves; inactive means no such curve, though single readings can be large; an effect the other way counts as inactive or inconclusive.

Aromatase (Homo sapiens), sequence (P11511 whole entry, looked up): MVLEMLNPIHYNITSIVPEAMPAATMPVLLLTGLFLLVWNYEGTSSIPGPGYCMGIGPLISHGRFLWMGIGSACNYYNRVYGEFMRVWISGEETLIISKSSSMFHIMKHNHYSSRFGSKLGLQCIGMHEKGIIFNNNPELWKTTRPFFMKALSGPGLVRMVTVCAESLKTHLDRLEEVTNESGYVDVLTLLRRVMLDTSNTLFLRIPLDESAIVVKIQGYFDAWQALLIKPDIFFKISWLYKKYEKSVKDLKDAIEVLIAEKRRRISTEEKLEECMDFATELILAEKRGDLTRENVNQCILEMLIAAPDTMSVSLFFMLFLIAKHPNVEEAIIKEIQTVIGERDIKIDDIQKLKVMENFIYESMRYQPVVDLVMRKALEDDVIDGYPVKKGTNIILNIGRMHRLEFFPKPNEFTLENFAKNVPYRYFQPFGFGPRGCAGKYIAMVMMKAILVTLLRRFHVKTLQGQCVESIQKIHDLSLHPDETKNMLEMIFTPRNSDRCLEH
Estrogen receptor (Homo sapiens), sequence (P03372 whole entry, looked up): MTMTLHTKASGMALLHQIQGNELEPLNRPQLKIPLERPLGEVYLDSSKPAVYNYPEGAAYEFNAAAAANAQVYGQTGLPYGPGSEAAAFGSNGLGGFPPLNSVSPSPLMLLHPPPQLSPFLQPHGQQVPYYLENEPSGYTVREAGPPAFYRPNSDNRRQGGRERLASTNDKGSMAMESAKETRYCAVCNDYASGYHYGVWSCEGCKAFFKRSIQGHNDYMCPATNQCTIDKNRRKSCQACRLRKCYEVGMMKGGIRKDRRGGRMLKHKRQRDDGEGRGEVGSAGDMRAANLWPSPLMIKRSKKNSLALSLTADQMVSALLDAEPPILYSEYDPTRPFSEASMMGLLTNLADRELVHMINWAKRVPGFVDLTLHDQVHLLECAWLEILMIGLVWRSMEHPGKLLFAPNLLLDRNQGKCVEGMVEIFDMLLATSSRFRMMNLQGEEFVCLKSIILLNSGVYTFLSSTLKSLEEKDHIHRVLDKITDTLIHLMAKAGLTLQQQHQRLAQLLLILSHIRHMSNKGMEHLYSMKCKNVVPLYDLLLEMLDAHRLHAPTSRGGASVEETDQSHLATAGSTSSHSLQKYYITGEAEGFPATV
Androgen receptor (Homo sapiens), sequence (P10275 whole entry, looked up): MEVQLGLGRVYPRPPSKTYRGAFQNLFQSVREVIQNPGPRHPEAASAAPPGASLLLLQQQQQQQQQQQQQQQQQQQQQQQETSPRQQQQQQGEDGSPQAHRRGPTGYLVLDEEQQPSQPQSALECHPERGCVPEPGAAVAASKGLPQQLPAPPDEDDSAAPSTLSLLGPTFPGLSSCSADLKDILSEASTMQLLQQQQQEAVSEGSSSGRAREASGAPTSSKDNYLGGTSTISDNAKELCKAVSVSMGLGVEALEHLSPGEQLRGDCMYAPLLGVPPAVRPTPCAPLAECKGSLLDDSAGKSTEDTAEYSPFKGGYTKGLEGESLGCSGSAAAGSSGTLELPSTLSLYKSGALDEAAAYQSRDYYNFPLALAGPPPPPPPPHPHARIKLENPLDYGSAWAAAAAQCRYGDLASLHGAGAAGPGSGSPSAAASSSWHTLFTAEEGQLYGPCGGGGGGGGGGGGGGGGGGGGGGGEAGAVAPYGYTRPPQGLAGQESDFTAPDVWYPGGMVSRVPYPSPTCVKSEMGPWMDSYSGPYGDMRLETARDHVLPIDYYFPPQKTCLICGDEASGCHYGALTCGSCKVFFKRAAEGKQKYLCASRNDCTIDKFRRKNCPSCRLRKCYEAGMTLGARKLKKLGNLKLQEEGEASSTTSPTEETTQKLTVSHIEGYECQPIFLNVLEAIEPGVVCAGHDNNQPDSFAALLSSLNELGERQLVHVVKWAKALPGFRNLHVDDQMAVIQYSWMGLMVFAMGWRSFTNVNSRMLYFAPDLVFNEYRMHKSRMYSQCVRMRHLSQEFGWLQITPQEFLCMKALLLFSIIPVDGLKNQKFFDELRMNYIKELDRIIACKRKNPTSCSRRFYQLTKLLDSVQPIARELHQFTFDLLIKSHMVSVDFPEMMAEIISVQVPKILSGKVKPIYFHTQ

As for `CC1=C(C=O)C(C)(C)CCC1`, the Potency entry in [1], in assay [2], in assay [3], in assay [4], in assay [5] and in assay [6] was “inactive” in each case. Besides, the Potency result in [7], in [8], in assay [10], in [11], in assay [12] and in [13] was “inactive” throughout. In addition, the Potency entry in assay [14], in [15] and in assay [16] was “inactive” in each case. Also, the compound was called inactive in assay [9].

With `CO[C@H]1O[C@H](CO)[C@@H](O)[C@H](O)[C@H]1O`, the Potency result in assay [1], in assay [2], in [3], in [4], in assay [5] and in assay [6] was “inactive” in each case. In addition, the Potency entry in [7], in assay [8], in assay [11], in assay [15] and in assay [16] was “inactive” in each case. Moreover, in assay [9], the compound was classed as inactive.

For `O=C(NCCCN1CCOCC1)c1ccc(Cl)cc1`, the Potency result in [1], in [2], in [3], in assay [4], in assay [5] and in assay [6] was “inactive” in each case. The Potency result in [7], in [8], in assay [10], in assay [11], in assay [12] and in [13] was “inactive” throughout. In addition, the Potency result in assay [15] and in [16] was “inactive” each time. In assay [9], the call was inactive.

As to `COc1cc2c(N3CCN(C(=O)Nc4ccc(OC(C)C)cc4)CC3)ncnc2cc1OCCCN1CCCCC1`, the Potency entry in [1], in [17], in [18], in assay [19], in [10] and in assay [11] was “inactive” each time. Also, the Potency entry in [13], in [14] and in assay [16] was “inactive” each time. Besides, the Potency is 6.68 µM (active) in [2]; 7.5 µM (active) in assay [3]; 5.96 µM (active) in assay [4]; 6.01 µM (active) in [5]; 33.5 µM (active) in [6]; 11.9 µM (active) in assay [7]. The Potency in assay [8] was 13.3 µM (active).

Consider `CC1(C)C2=CCCC(C)(C)[C@]23CC[C@H]1C3`, for which the Potency result in [1], in assay [5], in [17], in assay [20], in [18] and in [6] was “inactive” in each case. Besides, the Potency entry in assay [19], in assay [7], in [11] and in assay [15] was “inactive” each time. Moreover, the Potency in assay [2] is 54.5 µM (active); in assay [3], 43.3 µM (active); in assay [4] it was 30.6 µM (active). Moreover, the compound was classed as inactive in assay [9].

With `CN1C(=O)CC(C)(c2ccccc2)C1=O` (stereo not given), the Potency entry in assay [1], in assay [2], in [3], in [4], in assay [5] and in [6] was “inactive” in each case. For the same compound, the Potency result in assay [7], in assay [8], in assay [10], in [11], in assay [12] and in assay [13] was “inactive” in each case. Also, the Potency entry in [14], in assay [15] and in [16] was “inactive” throughout. Moreover, the outcome in [9] was inactive.

As to `CC#N`, the Potency result in [1], in [2], in assay [3], in assay [4], in assay [5] and in assay [6] was “inactive” throughout. Further, the Potency result in assay [7], in assay [8], in assay [10], in [11], in assay [12] and in assay [13] was “inactive” in each case. The Potency result in [14], in [15] and in [16] was “inactive” throughout. The outcome in assay [9] was inactive.

For the compound `c1cnc2c(n1)CCCC2`, the Potency entry in assay [1], in assay [2], in assay [3], in assay [4], in assay [5] and in assay [17] was “inactive” throughout. The Potency result in assay [20], in assay [18], in assay [6], in assay [19], in [8] and in assay [11] was “inactive” throughout. Besides, the Potency entry in assay [15] and in assay [16] was “inactive” each time. Besides, in assay [9], the compound was classed as inactive.
